High-throughput results as filed in PubChem BioAssay.
BLM helicase inh: inhibitors of human Bloom syndrome helicase BLM; actives 0.2% (n = 350,000); AID 2528; Potency, µM (series often up to 56.1 µM), for inactives: at the top dose activity change, negative = inhibition, actives largely listed as inhibitors; P54132; recombinant BLM DNA unwinding, fluorescence dequenching;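 further: plate controls were vehicle for no effect and no enzyme for full effect; nearly all actives have a fitted effect of over 35% in size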
L3MBTL1 block: inhibitors of human L3MBTL1; actives 0.66% (n = 230,000); AlphaScreen L3MBTL1–H3K9me1 peptide binding; Potency, µM (doses to about 57.1 µM), inactives show top-dose activity, negative = inhibition, most hits filed as inhibitors; Q9Y468; AID 485360; further: nearly all actives have a fitted effect of over 60% in size
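First, the protein-peptide complex forms for 30 min at room temperature (L3MBTL1 50 nM, biotinylated H3K9me1 peptide 75 nM). Next, compounds are pin-transferred and incubated 30 min. Finally, AlphaScreen beads are added and read after 30 min.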
JMJD2E inh: inhibitors of human JMJD2E histone demethylase; JMJD2E catalytic domain, FDH-coupled NADH fluorescence (FDH is formaldehyde dehydrogenase); Potency, µM (series often up to 57.1 µM), inactives show top-dose activity change, negative = inhibition, usual class: inhibitors; actives 1.6% (n = 230,000); AID 2147; active means well fitted inhibition curve with a large enough effect, not every such curve was filed as active; inconclusive means small, poorly fitted or top-dose-only effect, or another doubt; inactive means no such curve, though single readings can be large or run the other way;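 further: 0% = wells with enzyme and -100% = buffer wells without enzyme; nearly all actives have a fitted effect of over 50% in size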
RECQ1 inh-1: RECQ1 (human) helicase inhibition; P46063; RECQ1 DNA unwinding, red fluorescence kinetic read; Potency, µM (doses to about 57.3 µM), for inactives: at the highest dose activity, negative = inhibition, usual class: inhibitors; actives 0.54% (n = 240,000); AID 2549;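 further: plate controls were vehicle for no effect and no enzyme for full effect; nearly all actives have a fitted effect of over 30% in size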
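50 nM RECQ1T1 preincubated 15 min with compound in Tris pH 8.0 buffer with MgCl2, DTT, Tween-20 and 2.5 ug/ml poly(dI-dC); started with 200 nM TAMRA/BHQ-2 forked duplex and 2 mM ATP. Unwinding read as fluorescence (525/598 nm), two reads 2 h apart.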
KAT2A inh: inhibitors of human GCN5L2 histone acetyltransferase | Potency, µM (series often up to 58.9 µM), inactives show at the highest dose activity change, negative = inhibition, usual class: inhibitors | Q92830 | AID 504327 | GCN5L2 HAT assay, ThioGlo1 CoA-SH fluorescence | actives 0.21% (n = 390,000)
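Compounds, pin-transferred from DMSO stocks, meet 20nM GCN5L2 for 15 min before the reaction begins with H3(1-25) peptide (75uM) and acetyl-CoA (70uM). Thiol-reactive ThioGlo1 reports CoA release over 20 min at room temperature.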
APE1 inh: APE1 (human) endonuclease inhibition. P27695. actives 0.35% (n = 350,000). recombinant APE1, TAMRA/BHQ-2 abasic DNA cleavage fluorescence. Potency, µM (doses to about 65.8 µM), without a hit: top-dose activity change, negative = inhibition, actives largely listed as inhibitors;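 further: plate controls were vehicle for no effect and reference inhibitor for full effect; nearly all actives have a fitted effect of over 55% in size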
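APE1 at 0.75 nM preincubated 15 min at room temperature with compound. Reaction then started with 50 nM double-stranded THF-abasic substrate labelled with TAMRA/BHQ-2, and 525/598 nm fluorescence read kinetically. Activity taken as third-minus-first read difference, normalized to DMSO and NSC13755 controls.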
RECQ1 inh-2: RECQ1 helicase inhibition confirmed, round 2 | shares compounds with RECQ1 inh-1 | recombinant RECQ1 DNA unwinding, red fluorescence | Potency, µM (titrated, usually from 119 µM), for the others: top-dose activity, negative = inhibition, actives largely listed as inhibitors | actives 15% (n = 1,100); further: nearly all actives have a fitted effect of over 50% in size
Starred values were filed as active, the others as inactive; [ ] = another dose, or the depositor's remark. The full list was thinned out, with hits kept by preference. Unless noted, the call rests on the fitted dose curve; in most records, active means well fitted curve in the direction sought with a large enough effect; inconclusive means small, poorly fitted or top-dose-only effect, or another doubt; inactive means no such curve, though single readings can be large; an effect the other way counts as inactive or inconclusive. Unless noted, on the % scale 0 is the no-effect control and ±100 the full control effect; potency means the concentration at half of the fitted maximal effect.

How did COc1ccc(NS(=O)(=O)c2ccc(OC)c(NC(=O)CNC(=O)c3ccc(OC)cc3)c2)cc1 do in these assays?
L3MBTL1 block: 3%; KAT2A inh: -7%; APE1 inh: 8%

What do the screens show for `CCc1nnc(NC(=O)c2cc(-c3ccco3)nc3ccccc23)s1`?
BLM helicase inh: -20%; L3MBTL1 block: inconclusive; JMJD2E inh: inconclusive; RECQ1 inh-1: inconclusive; KAT2A inh: -11%; APE1 inh: inconclusive; RECQ1 inh-2: inconclusive

How did COc1ccc(CNC(=O)c2ccc(NC(=O)N3CCCCc4ccccc43)cc2)c(OC)c1 do in these assays?
BLM helicase inh: -5%; KAT2A inh: -3%

What do the screens show for `O=C(CSc1nc2ccsc2c(=O)n1CC1CCC(C(=O)O)CC1)c1ccc(Cl)cc1` (centres undefined)?
BLM helicase inh: -16%; JMJD2E inh: 2%; RECQ1 inh-1: inconclusive; KAT2A inh: -5%; APE1 inh: inconclusive; RECQ1 inh-2: 20µM*

What do the screens show for `Cc1nn2c(COc3ccc(NC(=O)C(C)C)cc3)nnc2c2ccccc12`?
BLM helicase inh: 1%; JMJD2E inh: 2%; RECQ1 inh-1: inconclusive; KAT2A inh: 0%; APE1 inh: 9%; RECQ1 inh-2: -9%

Results for CCC1=C2CC[C@H]3C(=O)N(CC)C(=O)[C@H]3[C@H]2[C@@]2(Cc3ccccc3)C(=NCC3CC3)OC(=O)N2C1=O ?
BLM helicase inh: 1%; JMJD2E inh: 1%; RECQ1 inh-1: inactive; APE1 inh: -4%

What do the screens show for `CCOC(=O)N1CCC(Nc2c(NCCCN3CCN(C4CCCCC4)CC3)c(=O)c2=O)CC1`?
BLM helicase inh: 2%; JMJD2E inh: 1%; RECQ1 inh-1: -1%; KAT2A inh: -4%; APE1 inh: 9%

How did COc1ccc2c(c1)CC/C(=C\c1ccc(OC)c(Cn3nc(C)cc3C)c1)C2=O do in these assays?
BLM helicase inh: -12%; JMJD2E inh: -1%; RECQ1 inh-1: 35µM*; KAT2A inh: -2%[0.501 µM]; APE1 inh: -3%; RECQ1 inh-2: inconclusive

How did O=C(C=C1SCCS1)/C=C/c1ccco1 do in these assays?
BLM helicase inh: inconclusive; L3MBTL1 block: inconclusive; JMJD2E inh: -5%; RECQ1 inh-1: -5%; KAT2A inh: inconclusive; APE1 inh: inconclusive

Results for COc1cc(OC)c(NC(C)C(=O)N2CCCC2)cc1Cl (centres undefined) ?
BLM helicase inh: -2%; L3MBTL1 block: -3%; JMJD2E inh: 5%; RECQ1 inh-1: inactive; KAT2A inh: 0%; APE1 inh: -2%

How did CCN(CC)S(=O)(=O)c1ccc(N/N=C/c2ccc(O)cc2)nc1 do in these assays?
BLM helicase inh: -5%; L3MBTL1 block: 3%; JMJD2E inh: inconclusive; RECQ1 inh-1: -22%; KAT2A inh: 0%; APE1 inh: 5%

Results for CCOC(=O)c1sc(-c2ccc(Br)cc2)cc1N ?
BLM helicase inh: -14%; L3MBTL1 block: 33%; JMJD2E inh: inconclusive; RECQ1 inh-1: 32µM*; KAT2A inh: -12%; APE1 inh: 25%; RECQ1 inh-2: -18%

What do the screens show for `COc1ccc(OC)c(-c2c3cc(O)c(=O)cc-3oc3cc(O)c(O)cc23)c1`?
BLM helicase inh: 28µM*; L3MBTL1 block: 0.79µM*; JMJD2E inh: 11µM*; RECQ1 inh-1: 35µM*; KAT2A inh: inconclusive; APE1 inh: 32µM*; RECQ1 inh-2: 40µM*

What do the screens show for `CC(=O)c1c(COC(=O)c2cccc(C)c2)nc2ccccc2[n+]1[O-]`?
BLM helicase inh: -7%; L3MBTL1 block: -26%; JMJD2E inh: 7%; RECQ1 inh-1: 2%; KAT2A inh: -6%; APE1 inh: -7%

How did CCNc1ncc2nc(-c3ccc(F)cc3)c(=O)n(CCc3ccccc3)c2n1 do in these assays?
BLM helicase inh: -12%; RECQ1 inh-1: 28µM*; KAT2A inh: -4%; APE1 inh: 0%; RECQ1 inh-2: 79µM*
